From ChEMBL document CHEMBL1157539, “Thousands of chemical starting points for antimalarial lead identification” (Nature, 2010)

Tests used:
Format in all cases: functional
Plasmodium falciparum [1] = assay: GSK_TCMDC: Inhibition of Plasmodium falciparum 3D7 in whole red blood cells, using parasite LDH activity as an index of growth. Test compounds present at 2uM
Plasmodium falciparum [2] = assay: GSK_TCMDC: Inhibition of Plasmodium falciparum Dd2 in whole red blood cells, using parasite LDH activity as an index of growth. Test compounds present at 2uM
HepG2 = assay: GSK_TCMDC: Percent inhibition of human HepG2 cell line. Test compounds present at 10uM.

Compound	Inhibition (Plasmodium falciparum [1]) [%]	Inhibition (Plasmodium falciparum [2]) [%]	Inhibition (HepG2) [%]
CCn1ncc2c(NC3CCOCC3)c(CNC(=O)c3ccnn3C)c(C)nc21	98	98	0
CN1CCN(c2ccnc3cc4c(cc23)N(C(=O)Nc2ccc3c(c2)CCCC3=O)CC4)CC1.Cl	100	64	5
CCC(C)(C)c1ccc2nc(N)nc(N)c2c1C	91	82	62
Cl.Nc1nc(N)c2c(ccc3c2ccn3CCCC2CCCNC2)n1 (configuration not stated)	98	55	67
COc1ccc(CN2CCN(CCCCNC(=O)c3ccc(NC(=O)c4ccc(Cl)cc4)cc3)CC2)c(OC)c1	94	0	25
O=C(/C=C/c1c(Cl)cccc1Cl)NC1CCC(CN2CCC(Cc3cc4ccccc4[nH]3)CC2)CC1 (configuration not stated)	91	17	97
NS(=O)(=O)CCc1cccc(Nc2nccc(-c3c(-c4cccc(NC(=O)c5c(F)cccc5F)c4)nn4ccccc34)n2)c1	98	97	84
CC(C)CN1CCN(c2nc(C#N)c3c(c2C(=S)NC2CCCCC2)CC(C)(C)OC3)CC1	100	99	0
NC(=O)C1CCN(Cc2cccc(-c3cccc(-c4nc5cc(F)ccc5[nH]4)c3)c2)CC1.O=C(O)C(F)(F)F	100	7	15
CC(C)c1cc2c(ccc3nc(N)nc(N)c32)[nH]1	93	4	49
CC(=O)c1ccc(O)c(CC(O)CO)c1 (configuration not stated)	100	0	3
CCc1c(CCNCCCCCCNC(C)(C)Cc2ccc3c(c2CC)OCO3)ccc(OC)c1OC.Cl	100	50	100
O=C(Nc1cn(-c2ccc(OCc3cccc(F)c3)c(Cl)c2)c2ncncc12)c1ccncc1	100	81	13
COC(=O)C(c1ccc(NC(=O)[C@H](CC(C)C)NC(=O)OC(C)(C)C)cc1)c1ccc(NC(=O)[C@H](CC(C)C)NC(=O)OC(C)(C)C)cc1	94	42	0
CC(C)c1ccc(-c2noc(SCC(=O)N(C)c3ccc(F)cc3)n2)cc1	84	77	7
Cc1ccc(NC(=O)Nc2ccc(Cl)cc2)cc1-c1ccc(C(=O)Nc2ccncc2)cc1	99	63	54
Cc1cc2ccc(-c3cccc(CN)c3)cc2nc1N.Cl	100	1	0
Cc1cccc2nc(-c3ccc(-c4ccc(C(=O)NCCN5CCCC5)cc4)s3)[nH]c12	100	13	20
COc1cc(NC(=O)/C=C/c2ccccc2OC(F)(F)F)cc(OCCN2CCC(O)(c3ccccc3)CC2)c1.O=C(O)C(=O)O	100	50	61
